Rows were chosen to be rich in hits. Some 11% of all compounds tested hit in one or more screens of this group.
OTUD3 inh: human OTUD3 deubiquitinase inhibition | Q5T2D3 | purified OTUD3, Ub-rhodamine fluorescence, 2 h | inhibition, % at 25 µM | hit rate 0.7% among 47,000
USP30 block: blocks human USP30 ubiquitin-rhodamine cleavage; Q70CQ3; purified USP30, Ub-rhodamine cleavage fluorescence; inhibition, % at 25 µM; hit rate 5.3% among 47,000
USP17 block: inhibitors of human USP17 deubiquitinase | purified USP17, Ub-rhodamine cleavage fluorescence, 3 h | inhibition, % at 50 µM | hit rate 6.5% among 47,000
Target sequence (A8MUK1 whole entry, looked up): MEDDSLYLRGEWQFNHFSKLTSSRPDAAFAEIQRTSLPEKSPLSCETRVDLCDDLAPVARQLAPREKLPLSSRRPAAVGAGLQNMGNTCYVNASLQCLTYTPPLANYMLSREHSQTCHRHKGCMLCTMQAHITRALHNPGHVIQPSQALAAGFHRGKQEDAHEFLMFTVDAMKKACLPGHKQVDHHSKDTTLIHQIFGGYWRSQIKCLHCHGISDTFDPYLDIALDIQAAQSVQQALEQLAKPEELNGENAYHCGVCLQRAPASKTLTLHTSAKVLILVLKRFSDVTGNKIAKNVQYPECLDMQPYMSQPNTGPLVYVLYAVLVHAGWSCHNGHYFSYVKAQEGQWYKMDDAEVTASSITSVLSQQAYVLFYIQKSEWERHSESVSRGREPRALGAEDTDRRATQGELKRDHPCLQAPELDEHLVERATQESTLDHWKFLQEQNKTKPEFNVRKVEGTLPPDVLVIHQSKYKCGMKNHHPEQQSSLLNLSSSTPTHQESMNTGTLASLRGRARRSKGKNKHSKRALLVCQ
USP28 inh: blocks human USP28 ubiquitin-rhodamine cleavage | hit rate 3% among 47,000 | AID 1645857 | inhibition, % at 25 µM | purified USP28, Ub-rhodamine cleavage fluorescence, 30 min | Q96RU2
Numbers without * were called inactive; / = not tested or not shown. No stated cut-off is given here; in the data, active means inhibition above about 30%; inactive means the rest.

SMILES | OTUD3 inh | USP30 block | USP17 block | USP28 inh
CCOc1ccc(NC(=O)CS(=O)(=O)c2[nH]c(-c3cccc(OC)c3)nc2-c2ccccc2)cc1 | 17 | 18 | 13 | 19
CN1CCc2cc(C(CNC(=O)c3ccccc3)N3CCCCC3)ccc21 (centres undefined) | -4 | -8 | -10 | -5
CC1(C)CC(=O)C2=C(C1)Nc1ccccc1N(C(=O)C(F)(F)F)C2c1cccs1 (centres undefined) | 3 | -38 | 64* | 10
O=C(CCn1cnc2c(-c3ccccc3)noc2c1=O)NCc1ccc(F)cc1 | 5 | 26 | 0 | 7
O=C(/C=C/c1c(F)cccc1Cl)NCc1ccccn1 | -5 | -64 | -21 | -10
Fc1cccc(-n2cc(-c3noc(-c4ccccn4)n3)nn2)c1 | 14 | 89* | 30* | 81*
O=C(CCN1C(=O)c2ccccc2S1(=O)=O)Nc1ccccc1C(=O)O | -1 | -3 | -18 | -6
O=C(O)Cc1sc(Nc2ccccc2)nc1-c1ccc(Oc2ccccc2)cc1 | -125 | -416 | -120 | -87
COCCCN1CCCC12CCN(C(=O)c1ccc(C)cc1)CC2 | -1 | 0 | 0 | -4
Cc1cccc(C(=O)Nc2ccc3c(c2)nc(CSc2nccc(C)n2)n3C)c1 | 1 | 26 | 5 | 93*
CC1=C(C(=O)Nc2ccccc2)C(c2cccnc2)n2c(nc3ccccc32)N1 (centres undefined) | 8 | 18 | 45* | 17
Cc1nn(-c2nc3ccccc3[nH]2)c2c1C(c1ccsc1)CC(=O)N2 (centres undefined) | 3 | 14 | 45* | -3
O=C(Nc1cc(=O)[nH]c2nc(-c3ccco3)nn12)C1CCCCC1 | -15 | -197 | -7 | -23
CC1Cc2ccccc2N1C(=O)Cn1c(CC(=O)N2CCCC2)nc2ccccc21 (centres undefined) | -1 | 2 | -16 | -9
CCOC(=O)c1c(C)oc2ccc(N(C(=O)c3ccncc3)S(=O)(=O)c3ccc(OCC)cc3)cc12 | -12 | -12 | -17 | 38*
c1ccc2c(c1)CCN(Cc1nc(-c3ccc(N4CCOCC4)nc3)no1)C2 | -2 | -3 | -1 | 12
Clc1cccc(-c2cn[nH]c2C2CCCN2)c1 (centres undefined) | 15 | 34* | 4 | 15
CN(Cc1ccccc1)S(=O)(=O)c1ccc(N2CCCCS2(=O)=O)cc1 | 2 | / | 37* | /
CCCNC(=O)Cn1c(-n2nc(C)cc2C)nc2c(c1=O)CCCC2 | 4 | 12 | 2 | 0
COc1ccc(C2CC(=O)C3=C(C2)Nc2ccccc2N(C(=O)c2ccccc2)C3c2ccc(C(C)(C)C)cc2)cc1 (centres undefined) | -11 | 0 | -3 | 4
O=S(=O)(c1ccccc1)c1cnc2cc3c(cc2c1N1CCC2(CC1)OCCO2)OCCO3 | -9 | 2 | -3 | -8
CN(C)[C@@H]1[C@@H](O)[C@H](Oc2ccccc2)C[C@H]1NC(=O)c1cncn1C | 16 | 15 | 16 | 17
O=C(CC(C(=O)Nc1ccc2c(c1)OCO2)C(=O)c1ccccc1)Nc1ccc(Cl)cc1F (centres undefined) | 25 | 59* | 34* | 19
COc1ccc(NC(=O)CSc2nc(C)nc3c2oc2ccccc23)c(OC)c1 | -4 | -7 | 1 | -1
COCCN1Cc2cccc(C(=O)NCc3ccccc3OC)c2C1=O | -1 | 6 | -10 | 11
SMILES | OTUD3 inh | USP30 block | USP17 block | USP28 inh
Cc1cccc2cc(CN(Cc3ccc4c(c3)OCO4)C(=O)NCc3ccccc3)c(=O)[nH]c12 | 13 | 36* | 20 | 23
Cc1nc2cc(-c3noc(CNC(=O)c4ccccc4)n3)ccc2n(C2CCCC2)c1=O | -17 | -109 | 3 | -13
OCCSc1nnc(N2CCCC2)n1-c1cccc(Cl)c1 | 6 | 18 | 4 | 11
Cc1ccc2ncc(NC(=O)c3ccccc3C)c(=O)n2c1 | 0 | 2 | -14 | -7
Cc1cc(C)cc(-c2nc(SCC(=O)N3CCCC3)c3c(=O)n(C)c(=O)n(C)c3n2)c1 | 15 | 36* | / | 14
COc1ccc(C(CC(=O)Nc2ccc(Cl)cc2F)NC(=O)C(F)(F)F)cc1 (centres undefined) | 2 | 12 | 31* | -6
Cc1ccc(S(=O)(=O)N2CCCCC2)cc1NC(=O)Cc1cccc(F)c1 | -3 | -4 | -9 | 60*
C[C@@H]1CCC2[C@](C)(CO)[C@@H](O)CC[C@]2(C)[C@@]12CCC1(COC(=O)C1)O2 (some centres undefined) | -2 | 8 | 2 | -5
O=S(=O)(c1ccc(F)cc1)N1CCCn2c(nc3ccccc32)C1 | 1 | 18 | 1 | 4
CCOc1ccc(C(=O)c2cc3c(CO)cnc(C)c3oc2=O)cc1 | -4 | -3 | -1 | -8
COc1nn(C)cc1C(=O)N1CCC(C(=O)Nc2ccc(Br)cc2F)CC1 | -1 | -3 | 0 | 45*
CCOc1ccc(CCNC(=O)c2cc3c(s2)CS(=O)(=O)C3)cc1OCC | 2 | 6 | / | 39*
Cc1c(C2CCCN(C(=O)c3ccn(C)n3)C2)n2c(nc1=O)CCC2 (centres undefined) | 25 | 37* | 19 | 5
O=[N+]([O-])c1ccc2c(c1)nc1n2CCN(Cc2ccco2)C1 | 22 | 42* | 61* | 43*
O=C(NCCc1cnccn1)c1ccc(-n2cccn2)c(C#Cc2ccccc2)c1 | -4 | -1 | -5 | -8
O=C(NCc1ccc(F)cc1)c1ccc2ncnc(N3CCOCC3)c2c1 | -10 | -20 | -10 | -10
CCn1cnc2c1c(=O)n(CC(=O)NCc1ccccc1Cl)c(=O)n2Cc1ccccc1 | 29 | 19 | 55* | 8
O=S(Cc1cc(Sc2ccccc2)nc(-c2ccccc2)n1)c1ccccc1 (centres undefined) | 6 | 34* | 3 | 13
O=C(CC1C(=O)N(Cc2cccnc2)c2nc3ccccc3n21)Nc1cccc2ccccc12 (centres undefined) | -2 | 22 | 64* | 0
COc1ccc(S(=O)(=O)NCCc2nnc3ccc(SCC(=O)Nc4ccc(OC)cc4OC)nn23)cc1 | 0 | 4 | -18 | -5
O=C(Nc1ccccc1F)NC1CCCc2ccccc21 (centres undefined) | 0 | 40* | 3 | 1
Cc1cc(C)cc(NC(=O)CN2C(=O)CC(c3ccccc3)Sc3ccccc32)c1 (centres undefined) | 21 | 57* | 27 | 33*
CC1CCCCN1c1nc(F)c2c(c1F)S(=O)(=O)CCN2Cc1ccccc1 (centres undefined) | 7 | -24 | 57* | 9
COc1ccc(Nc2nc(NCc3ccccc3)c3nccnc3n2)cc1 | -14 | -12 | -8 | 37*
COc1ccc(CNC(=O)C(C)n2nc(-c3ccco3)c(-c3cc(C)no3)cc2=O)cc1 (centres undefined) | 15 | 28 | 64* | 23
CC(=O)Nc1ccc(S(=O)(=O)NCc2ccc(C(=O)NCCc3ccc(Cl)cc3)cc2)cc1 | 6 | 96* | 17 | 92*
Cc1ccc(NC(=O)CCc2nc(CSc3nnc(-c4ccco4)o3)no2)c(C)c1 | -6 | -60 | -27 | -8
O=C(c1ccc(F)cc1)N1CCCC1c1ccnc(Nc2cnccn2)n1 (centres undefined) | -2 | -4 | 3 | 1

High-throughput results (PubChem)
